Hits are enriched below; roughly 8.7% of the tested compounds scored in any of these assays.
Pf growth 48h = inhibits P. falciparum growth in the first generation, 48 h; P. falciparum luciferase growth in erythrocytes, 48 h; Potency, µM (highest dose often 28.7 µM), actives largely listed as inhibitors; 310,000 compounds, 5.9% hits
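Cell-based growth assay: transgenic P. falciparum expressing firefly luciferase, cultured in red cells within RPMI 1640 containing 0.5% w/v Albumax, 24 mM bicarbonate and gentamycin. A drop in luciferase activity indicates inhibition.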
AMA1 RON2 block = disrupts binding of P. falciparum AMA1 to RON2 | AID 720542 | Potency, µM (series often up to 58.2 µM), hits mostly inhibitors | AlphaScreen AMA1-biotinylated RON2 peptide binding | 360,000 compounds, 0.2% hits; note: nearly all actives have a fitted effect of over 45% in size
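AMA1 (3D7) with his tag at 25 nM final met compounds first, then biotinylated RON2 peptide at 25 nM; detection used donor plus acceptor beads, 10 µg/mL apiece, read by AlphaScreen after 30 min at room temperature.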
VACV Venus inh = vaccinia inhibition (Venus reporter) | Vaccinia virus Venus reporter expression, fluorescence | Potency, µM (titrated, usually from 36.5 µM), actives largely listed as inhibitors | 330,000 compounds, 0.46% hits | AID 720580; calls by dose curve; tested in A549 cells; note: nearly all actives have a fitted effect of over 30% in size
Pf growth 96h = P. falciparum growth inhibition at 96 hours. P. falciparum luciferase reporter growth, 96 h. Potency, µM (doses to about 28.7 µM), most hits filed as inhibitors. AID 504834. 320,000 compounds, 6.9% hits
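96 h incubation, 37 C, 5% CO2, of luciferase-reporter P. falciparum-infected RBCs (2% hematocrit, 0.05% parasitemia final) with test compounds; endpoint luminescence.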
VACV mCherry inh = vaccinia inhibition (mCherry reporter). Potency, µM (doses to about 36.5 µM), usual class: inhibitors. 310,000 compounds, 0.63% hits. Vaccinia virus mCherry reporter infection, fluorescence; calls by dose curve; tested in A549 cells; note: nearly all actives have a fitted effect of over 35% in size
Of the large screens only hits and unclear results are named; the others gave an inactive call. Unless noted, calls come from the whole dose curve; as a rule, active = well fitted curve in the direction sought with a large enough effect; inconclusive = small, poorly fitted or top-dose-only effect, or another doubt; inactive = no such curve, though single readings can be large; an effect the other way counts as inactive or inconclusive.

C=CCOc1ccc(/C=N/O)cc1Cl	Pf growth 96h 3.29µM
CCC1=C(OC(=O)N(CC)CC)N2C(=O)OC(=NCC(=O)OC)[C@]2(C)[C@H]2C1=CC[C@H]1C(=O)N(CC)C(=O)[C@H]12	none
Cc1cccc(Cn2c(=O)c3c(nc4n3CCCN4Cc3ccccc3)n(C)c2=O)c1	Pf growth 48h 13µM (no result: Pf growth 96h)
CCC1CN(CCNC(=O)c2cccc(N3CCCC3=O)c2)Cc2cc(OC)ccc2O1 (stereo not given)	none (no result: Pf growth 48h, AMA1 RON2 block, Pf growth 96h)
CCC(c1ccc(O)c(O)c1)C(CC)c1ccc(O)c(O)c1 (stereo not given)	AMA1 RON2 block 25.1µM, VACV mCherry inh 3.16µM (no result: Pf growth 48h, Pf growth 96h)
CCCCC(=O)N1CCN(c2nc3ccc(F)cc3s2)CC1	none (no result: VACV Venus inh, VACV mCherry inh)
OC(COc1ccc(F)cc1Cl)CN1CCC(Cc2ccccc2)CC1 (stereo not given)	Pf growth 48h 11.7µM, Pf growth 96h inconclusive (no result: VACV Venus inh, VACV mCherry inh)
Cc1ccc(-c2cc3nc(-c4ccccc4)cc(N4CCC5(CC4)OCCO5)n3n2)cc1	Pf growth 48h 8.3µM, Pf growth 96h 0.29µM (no result: VACV mCherry inh)
Cc1nc2c(-c3ccccc3)c(C)nn2c(C)c1CCC(=O)Nc1ccccc1F	none (no result: Pf growth 48h, AMA1 RON2 block, Pf growth 96h)
CCCC[C@H](O)c1ccccc1	Pf growth 96h inconclusive (no result: AMA1 RON2 block, VACV Venus inh, VACV mCherry inh)
COc1ccc(NC(=O)c2sc3nc(N4CCOCC4)c4c(c3c2N)CC(C)(C)OC4)cc1	Pf growth 96h inconclusive
CC(CCc1ccccc1)NC(=O)c1ccccc1C(=O)O (stereo not given)	none
COC(=O)c1c(NC(=O)CN2CCC3(O)CCCCC3C2c2cc(OC)ccc2OC)sc(C)c1C (stereo not given)	Pf growth 48h inconclusive, VACV Venus inh inconclusive, Pf growth 96h 10µM
Cc1ccc(S(=O)(=O)N2CCC(C(=O)NCCCN3CCCC3=O)CC2)cc1	none (no result: Pf growth 48h, Pf growth 96h)
COc1cccc(-n2cc(C(=O)NC(C)C)c3ccccc3c2=O)c1	Pf growth 96h 1.31µM
O=C(O)c1nn(-c2cccc(C(F)(F)F)c2)ccc1=O	none (no result: Pf growth 48h)
O=C(CN(c1ccccc1)S(=O)(=O)c1ccccc1[N+](=O)[O-])N1CCCC1	Pf growth 48h inconclusive
CC(C(=O)Nc1cccnc1)c1ccc([N+](=O)[O-])cc1 (stereo not given)	Pf growth 48h inconclusive
O=C(CCCSc1ccccc1)Nc1ccc(Cl)c(S(=O)(=O)N2CCOCC2)c1	Pf growth 48h 13.1µM, Pf growth 96h 10.4µM, VACV mCherry inh inconclusive
O=C(NCc1nnc(SCC(=O)N2CCN(c3ccccc3)CC2)o1)c1ccc(F)cc1	none
CCN1C(=O)c2n[nH]c(C(=O)OC)c2C1=O	Pf growth 48h inconclusive, Pf growth 96h 10µM (no result: VACV mCherry inh)
O=c1cc(O)c2sc3nc4c(c(C(F)(F)F)c3c2[nH]1)CCCCC4	Pf growth 48h 2.08µM
CC1CCCC(NC(=S)Nc2ccc(SC(F)F)cc2)C1C (stereo not given)	Pf growth 48h inconclusive, VACV Venus inh 11µM, VACV mCherry inh inconclusive (no result: Pf growth 96h)
Cc1ccc(-n2nc3c(=O)n(CCCC(=O)NCc4cccc(F)c4)nc(C)c3c2C)cc1	Pf growth 48h 10.4µM (no result: VACV Venus inh, VACV mCherry inh)
CCOc1ccc(N2Nc3n[nH]c(N)c3N2)cc1	VACV Venus inh inconclusive, VACV mCherry inh 2µM
CCOC(=O)c1cc(-c2ccccc2)sc1NC(=O)C(C)C	Pf growth 48h inconclusive, Pf growth 96h inconclusive
O=c1cc(O)c2sc3nc(-c4ccccc4)cc(C(F)(F)F)c3c2[nH]1	Pf growth 48h inconclusive, Pf growth 96h inconclusive
CCn1nc(/C=C/c2ccccc2)nc2c(=O)n(C)c(=O)nc1-2	VACV Venus inh 2.82µM, Pf growth 96h 11.7µM, VACV mCherry inh 2.51µM
COc1ccc2c(c1)c1c(c(=O)n(-c3cccc(C)c3)c(=O)n1CC(=O)N1CCCC1)n2C	none (no result: Pf growth 48h, AMA1 RON2 block, Pf growth 96h)
O=C(NC1CCCC1)C1CCCN(S(=O)(=O)c2cccc3cccnc23)C1 (stereo not given)	none
COc1ccc(CN2CCOc3ccc(CN4CCC(O)CC4)cc3C2)c(OC)c1OC	none (no result: Pf growth 48h, AMA1 RON2 block, Pf growth 96h)
Cn1c(CNC(=O)c2ccc(Cl)cc2)nnc1SCC(=O)NC1=NCCS1	none
Cc1ccc(N(C(=O)CCC(=O)Nc2cc(C)on2)C(C(=O)NC2CCCC2)c2ccccc2)cc1 (stereo not given)	Pf growth 48h 12µM (no result: VACV Venus inh, VACV mCherry inh)
COc1ccc2oc(=O)c(NC(=O)C3CCCCC3)cc2c1	Pf growth 96h 13µM (no result: VACV Venus inh, VACV mCherry inh)
CCN(c1ccccc1)S(=O)(=O)c1ccc(Cl)c(NC(=O)COC(=O)c2ccc(O)cc2)c1	Pf growth 48h inconclusive, Pf growth 96h 12µM

From PubChem
